Source: PubChem BioAssay (NCI)
About 79,000 compounds went through this panel and 15% of them were active in at least one assay; those are over-represented in the sample as a whole. Unmarked numbers belong to inactive results. The source made the active and inactive calls. Cut-off read from the data, not from the text of the source: active = growth inhibition above about 70%; inactive = the rest.

Test: NCI Yeast Anticancer Drug Screen. Data for the rad52 strain (AID 147);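 note: 0% = growth of vehicle-treated control cultures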
Settings: S. cerevisiae rad52 mutant growth inhibition, hits give high values
Method: Growth inhibition of yeast strains with defined genetic alterations is measured as a screen for potential anti-cancer activity. Selected strains with alterations in DNA damage repair or cell cycle control were exposed to compounds and growth inhibition was measured relative to vehicle treated controls. The strain used in this assay is rad52

| Structure (SMILES) | growth inhibition (at 1.2 µM) [%] | growth inhibition (at 3.7 µM) | growth inhibition (at 11.0 µM) | growth inhibition (at 33.0 µM) | growth inhibition (at 100.0 µM) |
| --- | --- | --- | --- | --- | --- |
| c1ccc2c(c1)sc1nc3ccncc3nc12 | 5 | 16% | 38% | 61% | 92% (active) |
| COc1ccccc1/C=C1\Sc2scc(-c3cccc([N+](=O)[O-])c3)[n+]2C1=O | 31 | 80% (active) | 98% (active) | 97% (active) | 93% (active) |
| OC(COc1cccc2ccccc12)CN1CCOCC1 (stereo not given) | 15 | 32% | 44% | 51% | 50% |
| [O-][n+]1c2ccc(O)cc2nc2ccc(Br)cc21 | 1 | 16% | 42% | 83% (active) | 85% (active) |
| COc1ccc(-c2cn(-c3ccc(I)cc3)c3ncnc(N)c23)cc1 | -2 | -5% | -9% | -7% | -8% |
| COc1cc(C2c3cc4c(cc3OC(NNc3ccccc3)C2C)OCO4)cc(OC)c1OC (stereo not given) | 36 | 44% | 59% | 93% (active) | 75% (active) |
| CC(=O)Nc1ccc(/C=C(\C#N)c2ccc(C)cc2)cc1 | -10 | 0% | -5% | -2% | 1% |
| CC(C)c1ccccc1NC(=O)/C(Cl)=C(\Cl)C(=O)O | 0 | 1% | 0% | 5% | 99% (active) |
